We go through 40 compounds from PubChem BioAssay (Tox21).

Results filed as inconclusive are left out. Active and inactive are the calls of the source. The call rests on the fitted dose curve; in most records, active means well fitted cell-killing curve with a large enough effect in the repeat runs; inconclusive means weak or mixed curves, or effect the other way; inactive means flat fitted curve, though single readings scatter.

The assay is described as follows: qHTS RealTime-Glo MT Cell Viability Assay in HepG2 cells - 40 hour (AID 1224870). Further: nearly all actives have a fitted effect of over 50% in size. Conditions: RealTime-Glo luminescence; series mostly up to 76.8 µM. An excerpt:
National Center for Advancing Translational Sciences [NCATS]
NIH Chemical Genomics Center [NCGC]
U.S. Environmental Protection Agency [EPA]
National Institutes of Environmental Health Sciences [NIEHS]
National Toxicology Program [NTP]
U.S. Food and Drug Administration [FDA]
Measure of cell viability is critical in the cell-base assay. Analysis of cell viability is necessary for the characterization of cell responses to cytotoxic drugs and environmental stress. A RealTime-Glo MT Cell Viability Assay to monitor cell viability in real time of continues cell culture during 40 hours of compound treatment was used to screen Tox21 10K library compounds in HepG2 cells. The RealTime-Glo MT Cell Viability Assay is a nonlytic, homogeneous, bioluminescent method to measure cell viability in real time using a simple, plate-based method. The assay involves adding NanoLuc luciferase and a cell-permeant prosubstrate to cells in culture. Viable cells reduce the proprietary prosubstrate to generate a substrate for NanoLuc luciferase. This substrate diffuses from cells into the surrounding culture medium, where it is rapidly used by the NanoLuc Enzyme to produce a luminescent signal. The signal correlates with the number of viable cells, making the assay well suited for cytotoxicity studies.
Tox21 Assay Protocol Summary:
The mixture of HepG2 cell suspension and reagents were dispensed at 600cells/6 ul/well in 1536-well tissue culture treated black solid bottom plates using a Multidrop dispenser. After the assay plates were incubated at a 37 C/5% CO2 incubator for 5 hours, 23 nL of compounds dissolved in DMSO, positive and negative controls was transferred to the assay plate by a pintool work station. The plates were incubated at 37 C for 40 hours. The luminescence intensity were measured at 0h, 8h, 16h, 24h, 32h and 40h time points using ViewLux plate reader during compound treatment.
For the compound `C[C@H]1O[C@H](O[C@H]2[C@H](O)[C@@H](O)[C@@H](O[C@H]3[C@H](O)[C@@H](O)[C@H](O)O[C@@H]3CO)O[C@@H]2CO)[C@H](O)[C@@H](O)[C@@H]1N[C@H]1C=C(CO)[C@@H](O)[C@H](O)[C@H]1O`, the call was inactive. For the compound `CC(=O)OC[C@H]1O[C@@H](OC(C)=O)[C@H](OC(C)=O)[C@@H]1OC(C)=O`, the compound was called inactive. To `O=c1cc(O)c(Cl)c[nH]1` belongs “inactive”; to `CN=C(NC#N)NCCSCc1csc(N=C(N)N)n1`, “inactive”.

As for `CC(C)CCCCCCOC(=O)C1CCCCC1C(=O)OCCCCCCC(C)C` (stereo not given), the outcome was inactive.

In the case of `COc1ccc(OC)c(NC(=O)CC(C)=O)c1`, the outcome was inactive. For `CCCCCCCCCCC` the value was “inactive”.

As for `C=C(C)C(=O)OC1CC(C)CC(C)(C)C1` (stereo not given), the call was inactive. For `CCC(=O)OCCC(C)CCC=C(C)C` (stereo not given) the value was “inactive”; for `OC(CCN1CCCCC1)(c1ccccc1)c1ccccc1`, “inactive”.

Consider `Cc1ccccc1OCC1CO1` (stereo not given), for which the result was inactive. For `CC(C)=CC(C)(C)C` the value was “inactive”; for `C[Si]1(C)N[Si](C)(C)N[Si](C)(C)N1`, “inactive”. For `O=C1CC[C@H](C(=O)N2CCCCC2)N1` the value was “inactive”; for `CCCOC(=O)CCCCC(=O)OCCC`, “inactive”; for `COc1cc([N+](=O)[O-])ccc1N`, “inactive”.

Take `Cc1cccc(Nc2ccncc2S(=O)(=O)NC(=O)NC(C)C)c1`: the compound was called inactive. For `CC(=O)Nc1ncc([N+](=O)[O-])s1` the value was “inactive”; for `CC(C)SCc1ccco1`, “inactive”; for `CC1=CC[C@H](CC=O)C1(C)C`, “inactive”. As for `CC1CCC(C(C)(C)S)C(=O)C1` (stereo not given), the outcome was inactive.

Consider `NC(=O)NNC(N)=O`, for which the compound was classed as inactive. To `Cc1ccccc1C` belongs “inactive”. For `c1ccccc1` the value was “inactive”; for `C=C(C)C(=O)OCCCCCCOC(=O)C(=C)C`, “inactive”; for `CC(CC(=O)O)CC(C)(C)C` (stereo not given), “inactive”. To `CC(=O)c1ccc(OCC(=O)N2CCCCC2)cc1` belongs “inactive”. On to `Cc1nc2ccccc2c(=O)o1`, for which the call was inactive.

Take `C1=CCC(c2ccccc2)CC1` (stereo not given): the outcome was inactive. For `Nc1ccc(S(=O)(=O)NC(=O)c2ccccc2)cc1`, the compound was classed as inactive. For `CN[C@@H]1[C@H](O)[C@H](NC)[C@H]2O[C@@]3(O)C(=O)C[C@@H](C)O[C@H]3O[C@@H]2[C@H]1O` the value was “inactive”. To `O=C(COCCOCCOCC(=O)Nc1c(I)cc(I)c(C(=O)O)c1I)Nc1c(I)cc(I)c(C(=O)O)c1I` belongs “inactive”.

As to `CC(=O)Nc1ccc(C)cc1`, the outcome was inactive. To `C=C[Si](C)(C)O[Si](C)(C)C=C` belongs “inactive”; to `C=C(C)[C@@H]1CC[C@@H](C)C[C@@H]1O`, “inactive”. For `CCN(CC)C(=O)C1CN2CCc3cc(OC)c(OC)cc3C2CC1OC(C)=O` (stereo not given) the value was “inactive”.

Take `FC(F)(F)/C(=N\OCC1OCCO1)c1ccc(Cl)cc1`: the call was inactive. For `COC(=O)CCC(=O)O` the value was “inactive”. With `Cc1ccc2c(c1)c1c3n2CCNC3CCC1` (stereo not given), the outcome was inactive. For `Cc1cccc(C(=O)O)c1[N+](=O)[O-]` the value was “inactive”.
